Experimental data published in PubChem BioAssay.

target: Calmodulin-1 (Homo sapiens) (UniProt P0DP23); assay: small molecules binding calmodulin-1 with EGTA – biochemical, small-molecule microarray, Cy5-labelled CALM1, profiling panel (AID 1111); conditions: Cy5-CALM1 binding fluorescence, higher = more signal;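 also: labelled calmodulin applied in Tris saline Tween buffer holding calcium plus EGTA and DTT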

SMILES | composite z-score
CCOC(=O)C[C@H]1[C@H](OC(=O)c2ccccc2-c2ccccc2)[C@@H](NC(=O)c2ccccc2)c2cc(OCCCO)ccc2N1C(=O)Cc1ccc(OC)cc1 | -0.026
C=CCC(OC(C)=O)[C@@H]1[C@@H](N(Cc2ccc(-c3cccc(C(F)(F)F)c3)o2)C(=O)c2cccc3ccccc23)c2cc(OCCCO)ccc2N1C(=O)c1ccc(-c2ccccc2)cc1 (some centres undefined) | -0.638
C[C@H]1ON(c2ccccc2)[C@@H](c2ccccc2)[C@@H]1C(=O)N1C(=O)OC[C@@H]1c1ccccc1 | -0.238
COCCOC(=O)N1C(=O)[C@@]2(c3cc(C#CCNC(N)=O)ccc31)[C@H](C(N)=O)[C@H]1C(=O)O[C@H](c3ccccc3)[C@H](c3ccccc3)N1[C@@H]2c1ccc(OCCO)cc1 | 0.701
CCCC=C(CCC)[C@@H](NS(=O)(=O)c1cccc2cccnc12)c1ccc(C(=O)OC)cc1 | 0.156
CCOC(=O)C1=CC[C@@H](c2ccccc2)N(S(=O)(=O)c2ccc(C)cc2)[C@H]1C=C(C)C | 0.808
C#CCNS(=O)(=O)N(C)C | -0.157
O=C1O[C@H](c2ccccc2)[C@H](c2ccccc2)N2[C@H]1[C@@H](C(=O)N1CCN(c3ncccn3)CC1)[C@]1(C(=O)Nc3ccc(C#CCCO)cc31)[C@H]2c1ccc(OCCO)cc1 | 1.23
COCCOC(=O)N1C(=O)[C@@]2(c3cc(C#CC4(O)CCCCCC4)ccc31)[C@H](C(=O)N1CCN(c3ncccn3)CC1)[C@H]1C(=O)O[C@H](c3ccccc3)[C@H](c3ccccc3)N1[C@@H]2c1ccc(O)cc1 | 1.56
